Results as given in ChEMBL document CHEMBL3988442, “University of Dundee, Small-Polar-MMV Screening Library” (2021).

Experiments:
[1] = target: T1, Aspartate--tRNA(Asp/Asn) ligase (Mycobacterium tuberculosis (strain ATCC 25618 / H37Rv)) (UniProt P9WFW3); experiment: Assay for Asp RNA synthetase-1 from Mycobacterium tuberculosis; format: functional; parameters: scale not given: direction of the effect not stated beside the values; details: 30 µM; note: in the data most compounds retested in dose-response had high values
T1 sequence (whole entry): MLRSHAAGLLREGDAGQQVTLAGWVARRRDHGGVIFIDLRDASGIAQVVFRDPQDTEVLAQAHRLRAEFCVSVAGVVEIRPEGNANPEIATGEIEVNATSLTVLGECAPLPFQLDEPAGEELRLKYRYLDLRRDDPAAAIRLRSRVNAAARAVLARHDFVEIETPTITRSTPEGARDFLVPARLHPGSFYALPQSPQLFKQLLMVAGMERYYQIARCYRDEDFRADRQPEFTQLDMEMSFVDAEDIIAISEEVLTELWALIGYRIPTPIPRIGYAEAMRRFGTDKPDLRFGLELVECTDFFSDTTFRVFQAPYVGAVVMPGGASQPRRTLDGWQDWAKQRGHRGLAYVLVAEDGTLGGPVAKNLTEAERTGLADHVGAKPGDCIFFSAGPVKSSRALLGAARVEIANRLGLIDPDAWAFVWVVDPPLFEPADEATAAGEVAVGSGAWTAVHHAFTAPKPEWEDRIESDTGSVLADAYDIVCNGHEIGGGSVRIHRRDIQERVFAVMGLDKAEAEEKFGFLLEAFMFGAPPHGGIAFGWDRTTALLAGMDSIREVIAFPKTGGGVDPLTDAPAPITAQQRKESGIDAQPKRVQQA

[2] = target: Shiga toxin 2 (Escherichia coli O157:H7) (UniProt P09385+P09386); experiment: E. coli 0.157:H7 Shiga Toxin SOP - stx2 screening assay; format: functional; parameters: scale not given: direction of the effect not stated beside the values; details: 30 µM

Structure (SMILES) | Percent Effect [1] | Percent Effect [2]
CCC(=O)N1CCC(O)(c2ncc(OC)nc2OC)CC1 | 1.66% | 16.1%
CNS(=O)(=O)c1ccc(C(=O)N2CCCC2c2cnn(C)c2)o1 (configuration not stated) | -2.58% | -29.3%
Cc1cc(-c2nnc(SCC(=O)O)n2C(C)c2ccccc2)nn1C (configuration not stated) | 2.15% | 2.98%
CCC1CCCN(C(=O)Cc2csc(-c3ncccn3)n2)C1 (configuration not stated) | 0.456% | -14.8%
OCCOc1nc(-c2ccccc2Cl)no1 | -8.6% | -16.2%
OC(CN(Cc1ccccc1)Cc1ccncc1)c1cccs1 (configuration not stated) | -1.23% | 4.51%
CCS(=O)(=O)c1ccccc1N1CCC(NC(C)=O)CC1 | -0.991% | 11.9%
CC(C)c1ccc(OCn2ccc(C(=O)N3CCCC3)n2)cc1 | 5.38% | -13.8%
Cc1nc(CN2C(=O)CC[C@@H]3[C@H]2CCN3C(=O)NC2CC2)cs1 | -0.474% | -11.4%
O=C(NCc1nnc2n1CCC2)N(Cc1ccco1)C1CC1 | 1.06% | -5.54%
Cc1noc(C)c1CNC(=O)N1CCN(Cc2cscn2)CC1 | 0.233% | 1.78%
CC(C)(C)C(=O)N1CCCC1c1nc(O)cc(-c2ccccn2)n1 (configuration not stated) | -4.27% | 5.71%
CCOc1ccc(C(C)NC(=O)N2CCC(C(N)=O)CC2)cc1OC (configuration not stated) | -0.725% | 10.2%
Cn1nc(C2CCN(C(=O)Cc3cccc(F)c3)CC2)c2cccnc21 | -2.81% | -7.51%
CCOC(=O)NC(C(=O)NCc1ccc(N2CCCCC2)nc1)C(C)C (configuration not stated) | -3.06% | 21.9%
CC(=O)N1CCO[C@@H]2CN(C(=O)c3cc(C)oc3C)CC[C@@H]2C1 | 4.81% | -5.49%
CC1CCCN(Cc2coc(-c3cccc(F)c3)n2)C1 (configuration not stated) | -10.1% | 7.24%
O=C1CC2(CCN(c3nncs3)C2)CN1c1ccccc1 (configuration not stated) | 2.1% | -24.1%
CCn1ncc2c1C(COCC1CC1)CN(C(=O)c1cccs1)C2 (configuration not stated) | -1.73% | 33.1%
O=C(NCCc1nnc2n1CCC2)NCC1(c2cccc(F)c2)CC1 | -2.55% | 4.87%
Cc1cnc(N2CCC3(CCN(CC4CC4)C3=O)CC2)nc1 | -3.05% | -8.57%
Cc1ncncc1C(=O)Nc1cnn(CC(=O)NC2CCCC2)c1 | -6.25% | -10.6%
COc1cccc(NC(=O)N(CCO)Cc2ccsc2)c1 | -1.36% | -14.3%
Cc1nc(C)n(C2CCCN(C(=O)c3ccc(N(C)C)nn3)C2)n1 (configuration not stated) | 0.605% | 11.2%
CC(C)c1n[nH]c(C2CN(C(=O)CCn3ccccc3=O)CCO2)n1 (configuration not stated) | -1.85% | 10.2%
COCC1CCCN(C(=O)c2cc(Cn3ccc4ccccc43)[nH]n2)C1 (configuration not stated) | 9.18% | -24.9%

Structure (SMILES) | Percent Effect [1] | Percent Effect [2]
Cc1n[nH]c(C2CN(C(=O)c3cc(C4CC4)[nH]n3)CCO2)n1 (configuration not stated) | 1.87% | 23.4%
CCC(C)(C)NC(=O)C1CC(=O)N(CC2CC2)C1 (configuration not stated) | 5.42% | 28.9%
CCc1nc(CC(=O)NCC(Cc2ccc(F)cc2)C(N)=O)cs1 (configuration not stated) | 1.14% | 3.77%
Cc1noc(C2CCN(Cc3cc(=O)n(C)c(=O)n3C)CC2)n1 | -4.37% | -1.09%
CCOCCCNC(=O)c1cc(C)nc(N2CCCC2)n1 | -5.84% | -10.3%
CN(C)C(=O)N1CCOCC2(CCN(c3ncccn3)C2)C1 (configuration not stated) | 0.466% | 10%
O=C(NCCc1ccccn1)C1=NN(c2ccccc2)C(=O)CN1 | 11.3% | 1.11%
Cc1nc(COC[C@@H]2CC[C@H]3[C@H](CCN3S(C)(=O)=O)O2)cs1 | 6.16% | 1.49%
Cc1n[nH]c(C2CN(C(=O)CCc3ccco3)CCO2)n1 (configuration not stated) | 7.13% | -9.36%
COc1ccc(CCN2CCc3c(nc(C4CC4)n3C)C2)cc1 | 4.19% | -51.7%
CC(=O)N1CCCC1C(=O)NCCOc1cc(C)cc(C)c1 (configuration not stated) | -2.19% | 9.04%
CCCNC(=O)CN1CCN(Cc2csc(C(C)(C)C)n2)CC1 | -3.03% | 11.1%
O=c1c2cnc(N3CCCCC3)nc2ccn1-c1ccccc1 | -0.697% | -17.9%
O=C(Cc1ccc2c(c1)CCO2)N1CCCCC1Cn1cccn1 (configuration not stated) | -2.75% | -6.84%
O=C(NC[C@]12COC[C@H]1CN(Cc1nccs1)C2)N1CCCC1 | 1.45% | -23.5%
O=C(C1CCOC1)N1C[C@H]2CN(Cc3nccs3)C[C@H]2C1 (some centres not stated) | -1.88% | 1.98%
O=C(N1CCOCC1)[C@@]12CCO[C@@H]1CCN(CC1CCCCC1)C2 | -2.47% | -36.5%
Cc1[nH]ccc1C(=O)N1CCC(c2nnc(Cn3ccnc3)n2C)CC1 | -1.28% | -20.6%
O=C1CCC2(CCN(Cc3nccs3)CC2)N1Cc1ccccc1 | -2.78% | 13.1%
COCCN1CCC(CNC(=O)c2cc(C)cc(C)c2)C1 (configuration not stated) | -2.92% | -3.77%
OCC1CCCN1c1cc(N2CCN(c3ccccn3)CC2)ncn1 (configuration not stated) | -3.49% | 32.6%
C[C@]1(O)CCN(Cc2cncs2)C[C@@H]1Oc1cccc(F)c1 | -1.46% | 35.4%
Cc1ccc(-c2nc(CNC3CCc4ncnn4C3)co2)c(C)c1 (configuration not stated) | -9.8% | -22%
COc1cccc(N2CCN(C(=O)[C@H](O)C3CCCCC3)CC2=O)c1 | -3.25% | -7.11%
O=S(=O)(CCCN1CCCC1Cn1cncn1)c1ccccc1 (configuration not stated) | -1.76% | -32.7%
Cn1cccc1C(=O)NCc1cnc2n1CCN(C(=O)N1CCCC1)C2 | -0.495% | -94.8%

Structure (SMILES) | Percent Effect [1] | Percent Effect [2]
CSC(C)C(=O)N1CCCN(Cc2cnn(C(C)C)c2)CC1 (configuration not stated) | -0.235% | 20.4%
Cc1nc(C(=O)N2CCCC2c2c(C)nn(C)c2C)ccc1C#N (configuration not stated) | -1.21% | -18%
Cc1cc(C)n(Cc2ccc(C(=O)NCCN3CCOCC3)cc2)n1 | -4.18% | 6.83%
Cc1ccoc1-c1nnc(CN2CCCC(Cn3cncn3)C2)o1 (configuration not stated) | 1.01% | -16.9%
Cc1nn(C)c(C)c1C(C)NC(=O)Nc1cccnc1N1CCCC1 (configuration not stated) | -3.63% | 10.7%
CC(=O)NCCN1CCC(c2cccs2)CC1 | -5.78% | 1.86%
CCc1nccn1C1CCCN(C(=O)CCc2nccs2)C1 (configuration not stated) | 2.69% | 16.2%
Cc1nc(CN2CCCN(C(=O)C3(C#N)CCCCC3)CC2)cs1 | 1.34% | 11.8%
CCc1noc(C2CCCCN2C(=O)c2ccn(C3CCCC3)n2)n1 (configuration not stated) | -5.11% | -5.88%
CS(=O)(=O)N1CCC(Oc2cnccn2)CC1 | -0.656% | -5.3%
CCn1nc2c(cc1=O)CN(Cc1nc(N)c3ccccc3n1)CC2 | 1.61% | 15.6%
Cc1cn(CC(=O)NC2CCN(S(C)(=O)=O)CC2)c2ccccc12 | 2.86% | -10.4%
Cn1cc(CN2CC[C@H](O)[C@@H]2Cc2ccncc2)cn1 | -1.6% | -6.08%
O=C(NCC(F)F)N1CCC(n2ccc(C(F)(F)F)n2)CC1 | -6.76% | -7.64%
CC(C)c1csc(C2CCCN(C(=O)c3ncccn3)C2)n1 (configuration not stated) | -2.21% | -20%
Cc1cccc(C(=O)NCc2ccc(N3CCCCC3)nc2)n1 | 2.43% | -10.8%
O=C1NCCN(CC2CC2)C12CCN(Cc1ccc3c(c1)OCO3)CC2 | 11.3% | -21.2%
CCN(CCn1cccn1)Cc1nc(-c2cccs2)oc1C | -0.251% | 7.38%
O=C(c1ccc(F)cc1Cl)N1CCC(Nc2cccnn2)CC1 | 4.05% | -21.1%
O=C1CCC2(CCCN(CCc3ccccc3)C2)N1Cc1cccnc1 (configuration not stated) | 4.25% | -5.68%
Cc1nc(C(=O)N2CCCC(c3cccc(-n4ccnc4)n3)C2)co1 (configuration not stated) | -0.67% | 3.79%
Cn1cnnc1C1CCCN(C(=O)c2ccc3c(c2)OCCCO3)C1 (configuration not stated) | 0% | 1.29%
OC(CN1CCC(c2ccn[nH]2)CC1)c1cccc(F)c1 (configuration not stated) | -4.71% | -2.5%
O=C(O)c1cc(S(=O)(=O)N2CCOc3ccccc32)ccc1F | -4.32% | -3.29%
Cc1ccc(CC(=O)NCCCNS(C)(=O)=O)cc1 | 2.46% | -16.3%
CCCS(=O)(=O)NC(C)C(=O)NCc1ccc(N2CCCC2)nc1 (configuration not stated) | 2.42% | 7.72%

Structure (SMILES) | Percent Effect [1] | Percent Effect [2]
CCN(CC)C(=O)Nc1cc2c(cc1SC)OCCO2 | -1.51% | 12%
COc1cc(C(=O)NS(=O)(=O)c2cccc(C#N)c2)cc(Cl)c1OC | 0.845% | 3.59%
COc1cc(CNC2CCc3nc(C(C)C)nn3C2)cc2c1OCO2 (configuration not stated) | 1.32% | 15.4%
CC(c1ccc(Cl)cc1)N1CCN(CCS(C)(=O)=O)CC1 (configuration not stated) | -1.84% | 1.09%
CCN(Cc1nc2c(cnn2C)c(=O)[nH]1)c1ccc(OC)c(OC)c1 | 2.9% | -61.1%
CC(=O)N(Cc1ncc(C)o1)C1CCN(Cc2cccc(C#N)c2)C1 (configuration not stated) | 0.127% | 9.86%
Cc1ccc(C(=O)NCCNc2ncccc2C#N)c(=O)[nH]1 | -1.85% | -19.7%
O=C(NCc1nnc2n1CCCCC2)N1CCc2sccc2C1 | -4.29% | -45.2%
O=C(O)[C@]12CCCN(Cc3ccccc3)C[C@H]1CN(c1ncccn1)C2 | 6.32% | -14.8%
Cc1cccc(CN2C(=O)CC[C@@H]3[C@H]2CCN3Cc2ccc(C)s2)n1 | 7.52% | -11.3%
Cc1cnn(CC2CN(Cc3nnc(C4CC4)o3)CCO2)c1 (configuration not stated) | -2.56% | 24.8%
O=C(COCc1nc(-c2ccncc2)no1)NC1CCCCC1 | 2.71% | -15.1%
CC(C)(C)OC(=O)N1CCCc2ccc(NCc3ncc[nH]3)cc21 | 5.68% | -52.5%
CN(C)C(=O)NC1COC2(CCN(Cc3ccccc3)CC2)C1 (configuration not stated) | -3.84% | -5.12%
CCn1ccnc1CNCC1CCCN1c1cc(NC)ncn1 (configuration not stated) | 1.78% | -12.7%
Cc1nnc2n1CCN(Cc1ncc(-c3ccc(Cl)cc3)o1)C2 | -2.3% | 25.1%
COc1cc(N2CC[C@H](O)[C@@H]2Cc2cnn(C)c2)ncn1 | -4.05% | -1.67%
Cc1nc(CN2C[C@@H]3CN(C(=O)c4cccn4C)C[C@@H]3C2=O)cs1 | -0.382% | -4.43%
O=S(=O)(Nc1cnn(C2CCOCC2)c1)c1ccc(F)c(F)c1 | 3.75% | 1.76%
CCN(Cc1ccco1)C(=O)Nc1cc(C(F)(F)F)c[nH]c1=O | 3.71% | 34.2%
O=C(NCCN1CCCCCC1=O)c1n[nH]c(=O)c2ccccc12 | -3.85% | -6.19%
CCc1nnc2n1CCN(C(=O)COCCc1ccccc1)C2 | 3.29% | 24.8%
Cc1ccc(-c2ncc(C(=O)NCCS(N)(=O)=O)s2)c(C)c1 | 1.7% | 18.5%
